This passage reports inhibition results from PubChem BioAssay.

SMILES strings stand for the structures. Values without a mark were called inactive. Active and inactive are the calls of the source. Unless noted, the rule behind the calls is not given here.

Chain of L-lactate dehydrogenase (Plasmodium falciparum (isolate CDC / Honduras)) (Q27743 whole entry, looked up): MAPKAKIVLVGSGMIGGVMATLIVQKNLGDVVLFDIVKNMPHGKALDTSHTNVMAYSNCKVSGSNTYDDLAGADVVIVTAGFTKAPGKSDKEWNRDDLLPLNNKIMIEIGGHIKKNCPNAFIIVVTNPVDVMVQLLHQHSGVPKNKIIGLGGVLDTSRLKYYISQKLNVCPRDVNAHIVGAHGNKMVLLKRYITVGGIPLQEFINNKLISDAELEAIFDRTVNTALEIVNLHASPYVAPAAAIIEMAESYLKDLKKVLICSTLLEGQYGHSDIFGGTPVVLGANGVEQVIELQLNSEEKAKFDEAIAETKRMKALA

Test system in one assay: not listed separately
Kind of assay: HepG2 cytotoxicity, primary screen, cytotoxicity control for P. falciparum antimalarial project, cell-based, ATP luminescence (AID 2303;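 active = inhibition above 50%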;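 note: 0% = DMSO wells and 100% = digitonin-killed cells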). To be noted: HepG2 viability, 24-48 h, at 10 µM, active compounds read high.
The term inhibition denotes the change of the read-out against control, counted positive when it falls. As to `CCc1c[nH]c2c(N(c3ccccc3)S(C)(=O)=O)cc(C(=O)N[C@@H](Cc3ccccc3)[C@H](O)CNC(C)(C)CCCC(C)C)cc12`, the inhibition was 99% (active).

`CC1(C)N=C(N)N=C(N)N1OCCCOc1cccc2ccccc12`: the inhibition was 67% (active).

As to `Cc1cc(N[C@@H](Cc2ccccc2)C(=O)NC2CCCC2)nc(NCC2CCCCC2)n1`, the inhibition is 18%. For the compound `COc1ccc(CNc2nc(NCc3ccc(C(F)(F)F)cc3)c3cc(OC)c(OC)cc3n2)cc1OC`, the inhibition was 80% (active). As to `Clc1ccc(CNc2ccnc(NCCc3coc4ccccc34)n2)c(Cl)c1`, the inhibition is 26%.

For the compound `COc1ccc2nccc([C@@H](O)CN3CCC(NC(=O)[C@@H]4Cc5ccccc5CN4C(=O)OC(C)(C)C)CC3)c2c1`, the inhibition was 15%.

The next assay addresses L-lactate dehydrogenase (Plasmodium falciparum (isolate CDC / Honduras)) (UniProt Q27743). Kind of assay: PfLDH activity inhibition – cell lysate, 3D7 strain, counter-screen for P. falciparum growth inhibition project (AID 2304).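 Note: 0% = vehicle and 100% = reference inhibitor.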 To be noted: P. falciparum 3D7 crude extract, LDH APAD/NBT absorbance; at 2 µM; active compounds read high. A general note: Counterscreens check selectivity or assay interference.
Consider `CC(=O)Nc1ccc(C(=O)Nc2cccc(-c3cccc(-c4nc5c(C)cccc5[nH]4)c3)c2)cn1`, for which the inhibition is -2%. Still for that read-out and setting: the value for `Nc1nc2c(c(=O)[nH]1)-c1cccc(Br)c1CC2` was 0%; that for `NC(=O)c1cccc(-n2ccc3cc(CNC4Cc5ccccc5C4)ccc32)c1` was -1%; that for `Cc1[nH]c(C)c(-c2ccc(OCc3cc(F)cc(F)c3)nc2)c(=O)c1Br` was -7%. For `C[C@@H]([C@@H](CCCCc1ccccc1)C(=O)N[C@H](C(=O)Nc1cccnc1)C(C)(C)C)N(O)C=O`, the inhibition was 0%. For the compound `CCNC(=O)NC1CCN(Cc2c(-c3cccs3)nc3ccccc3c2C(=O)N[C@@H](C)C2CCCCC2)CC1`, the inhibition was -2%. Consider `Cc1[nH]c(C)c(-c2ccc(OCCCc3ccccn3)cc2)c(=O)c1Br`, for which the inhibition is 5%.

As for `Cn1cncc1C(=O)Nc1cccc(-c2csc(-c3nc4ccccc4[nH]3)c2)c1`, the inhibition is -3%.

Regarding `FC(F)(F)c1ccc2nc(-c3cccc(-c4cccc(CN5CCN(c6ccncc6)CC5)c4)c3)[nH]c2c1`, the inhibition was 3%. Consider `CN(Cc1ccc(NC(=O)NC2CCN(C(=O)/C=C/c3ccc(Cl)c(Cl)c3)CC2)cc1)C1CCOCC1`, for which the inhibition was 5%. On the same count and under the same terms, the value for `CC(=O)N1Cc2ccccc2C1=O` was -4%; that for `O=C(Nc1cccc(-c2ccc(CN3CCCC3)cc2)c1)c1ccc(Cl)cc1` was -1%; that for `Nc1nonc1-c1nc2c(-c3cccc(Cl)c3)nccc2n1CCCNC(=O)Cc1ccc(Cl)cc1` was -2%. For the compound `NC1CCN(c2cnn(Cc3cccc(NC(=O)Nc4ccc(-c5ccccc5)cc4)c3)c(=O)c2Cl)CC1`, the inhibition is -3%. For the compound `COc1ccc(NC(=O)Nc2ccc(-c3ccc(-c4nc5c(C)cccc5[nH]4)s3)cc2)cc1`, the inhibition is 3%. The same measure, in the same setting: in the case of `Cc1cccc2[nH]c(-c3cccc(-c4ccc(NC(=O)c5ccoc5)cc4)c3)nc12` it was -5%.

In the case of `Cc1nc(-c2ccccc2)nc(N2CCN(C(=O)c3ccco3)CC2)c1Cc1ccccc1F`, the inhibition is 1%. On to `CC(=O)N(Cc1nc(-c2cc(Cl)c(Cl)s2)cs1)c1c(C)cccc1C`, for which the inhibition was 3%. For `O=C(CSc1nc2ccccc2c(=O)n1CC1CCCO1)Nc1cc(C(F)(F)F)ccc1Cl` (configuration not stated), the inhibition is -2%. Take `CCCCCCCCn1c2c(c(=N)c3c1CCC3)CCCC2`: the inhibition was 2%. Turning to `O=[N+]([O-])c1ccc(C(O)CNCCc2ccccc2)cc1OCc1ccccc1` (configuration not stated), the inhibition was -1%. On to `O=C(c1cccc(-c2ccc(-c3nc4ccc(C(F)(F)F)cc4[nH]3)cc2)c1)N1CCCCC1CN1CCC(O)C1` (configuration not stated), for which the inhibition was 4%. For the compound `COc1ccc2nc(NC3=NC(c4ccccn4)(c4ccccn4)C(=O)N3C)[nH]c2c1`, the inhibition was 1%. `Cn1c(NC2CCN(CC3CCN(C(=O)/C=C/c4ccc(Cl)c(Cl)c4)CC3)CC2)nc2ccccc21`: the inhibition was 3%.

On to `O=C(Nc1ccc(Cl)c(C(F)(F)F)c1)N[C@H]1CCN(CCCCCNC(=O)[C@@H]2C[C@H]2c2ccc(Cl)c(Cl)c2)C1`, for which the inhibition was 0%. In the case of `CN1CCc2cc(NS(=O)(=O)c3ccc(-c4ccc(Cl)s4)cc3)c(N3CCCCC3)cc2CC1`, the inhibition is 3%.

As to `CCc1sc(-c2ccc(C(C)(C)C)cc2)nc1C(=O)NCCCN1CCCC1=O`, the inhibition was -5%. For the compound `COc1cc2nc(N3CCC(CNC(=O)/C=C/c4cccc(C)c4)CC3)nc(N)c2cc1OC`, the inhibition is -8%. With `c1cc(CN2CCc3ccccc3CC2)cc(-c2c[nH]c3nc(NC4CCCC4)ncc23)c1`, the inhibition is -3%. Turning to `O=C(Nc1ccc(OC2CCN(Cc3ccc(F)cc3)CC2)c(Cl)c1)c1ccc(F)cc1`, the inhibition was -1%. Still for that read-out and setting: in the case of `COc1cccc(OC2CCN(C(=O)c3cc(C(C)(C)C)nn3Cc3ccccc3)CC2)c1` it was 3%.
